# Source: PMC7862700, “An all-to-all approach to the identification of sequence-specific readers for epigenetic DNA modifications on cytosine”
# Legend:
# Assay in all cases: DAPPL (digital affinity profiling via proximity ligation, sequencing); 10 mM Tris-HCl pH 7.5, 50 mM NaCl, 1 mM DTT, 4% glycerol, room temperature, 30 min; GST-TFs on glutathione beads, 16-mer random dsDNA library, 0.1% formaldehyde crosslink after washing; high values mean tight binding
# FLI1 = target: T1, FLI1 (Homo sapiens, UniProt Q01543 1-452); details: protein: recombinant; tags: N-terminal GST; dsDNA, one strand shown
# T1 sequence: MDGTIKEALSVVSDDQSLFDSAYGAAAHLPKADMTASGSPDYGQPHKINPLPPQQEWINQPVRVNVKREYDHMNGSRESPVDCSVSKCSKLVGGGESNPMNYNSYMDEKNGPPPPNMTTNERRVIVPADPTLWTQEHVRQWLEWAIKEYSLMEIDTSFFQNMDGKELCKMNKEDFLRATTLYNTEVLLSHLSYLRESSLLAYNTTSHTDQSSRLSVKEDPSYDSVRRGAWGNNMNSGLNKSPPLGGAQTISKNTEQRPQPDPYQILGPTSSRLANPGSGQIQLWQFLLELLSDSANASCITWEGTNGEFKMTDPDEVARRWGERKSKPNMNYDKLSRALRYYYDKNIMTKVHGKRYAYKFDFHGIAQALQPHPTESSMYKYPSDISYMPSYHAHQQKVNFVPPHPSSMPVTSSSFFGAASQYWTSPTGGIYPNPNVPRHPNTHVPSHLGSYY
# Method in brief: (§1)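 Human transcription factors were made in yeast as GST fusions, captured on glutathione beads and barcoded with DNA. With a tag-only sample included, the pool was incubated with 200 nmole of a random double-stranded 16-mer DNA library in Tris/NaCl/DTT/glycerol buffer at room temperature for 30 min, then crosslinked with 0.1% formaldehyde after washing, ligated by proximity, amplified and sequenced. For binding signal, each hexamer's read frequency for a factor is divided by its frequency for the tag-only sample.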
# ELK1 = target: T2, ELK1 (Homo sapiens, UniProt P19419 1-428); details: protein: recombinant; tags: N-terminal GST; dsDNA, one strand shown
# T2 sequence: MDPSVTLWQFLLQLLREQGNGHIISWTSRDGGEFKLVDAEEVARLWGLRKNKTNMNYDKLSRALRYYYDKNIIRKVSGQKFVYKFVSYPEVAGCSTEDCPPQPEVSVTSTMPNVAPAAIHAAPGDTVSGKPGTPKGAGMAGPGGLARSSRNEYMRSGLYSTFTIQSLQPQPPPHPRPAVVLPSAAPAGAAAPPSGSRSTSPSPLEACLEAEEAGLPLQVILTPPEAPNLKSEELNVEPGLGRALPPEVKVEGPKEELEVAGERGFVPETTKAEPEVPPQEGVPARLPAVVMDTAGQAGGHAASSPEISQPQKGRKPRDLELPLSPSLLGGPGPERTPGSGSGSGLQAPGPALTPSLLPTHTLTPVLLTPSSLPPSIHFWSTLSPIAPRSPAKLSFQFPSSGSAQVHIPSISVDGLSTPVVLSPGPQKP
# Method in brief: as §1
# ELF1 = ELF1 (Homo sapiens, UniProt P32519 1-619); details: protein: recombinant; tags: N-terminal GST; dsDNA, one strand shown
# ELF1, sequence (P32519 whole entry): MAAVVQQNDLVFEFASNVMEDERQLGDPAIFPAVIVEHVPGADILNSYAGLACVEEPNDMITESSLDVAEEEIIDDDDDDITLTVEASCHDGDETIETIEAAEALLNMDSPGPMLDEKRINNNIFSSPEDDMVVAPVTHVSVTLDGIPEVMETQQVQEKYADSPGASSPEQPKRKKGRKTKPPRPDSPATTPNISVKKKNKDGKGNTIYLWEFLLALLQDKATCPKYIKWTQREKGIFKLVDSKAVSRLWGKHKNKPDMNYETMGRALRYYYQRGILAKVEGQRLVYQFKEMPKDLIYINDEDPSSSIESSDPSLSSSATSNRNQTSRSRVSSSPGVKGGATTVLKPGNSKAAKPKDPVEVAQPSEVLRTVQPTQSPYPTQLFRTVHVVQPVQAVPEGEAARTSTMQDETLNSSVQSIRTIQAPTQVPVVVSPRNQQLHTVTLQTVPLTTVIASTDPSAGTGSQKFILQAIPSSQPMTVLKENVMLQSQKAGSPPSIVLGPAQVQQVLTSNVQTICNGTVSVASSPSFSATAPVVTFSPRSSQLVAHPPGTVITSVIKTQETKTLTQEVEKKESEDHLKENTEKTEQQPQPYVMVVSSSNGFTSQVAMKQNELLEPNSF
# Method in brief: as §1
# EHF = target: T3, EHF (Homo sapiens, UniProt Q9NZC4 1-300); details: protein: recombinant; tags: N-terminal GST; dsDNA, one strand shown
# T3 sequence: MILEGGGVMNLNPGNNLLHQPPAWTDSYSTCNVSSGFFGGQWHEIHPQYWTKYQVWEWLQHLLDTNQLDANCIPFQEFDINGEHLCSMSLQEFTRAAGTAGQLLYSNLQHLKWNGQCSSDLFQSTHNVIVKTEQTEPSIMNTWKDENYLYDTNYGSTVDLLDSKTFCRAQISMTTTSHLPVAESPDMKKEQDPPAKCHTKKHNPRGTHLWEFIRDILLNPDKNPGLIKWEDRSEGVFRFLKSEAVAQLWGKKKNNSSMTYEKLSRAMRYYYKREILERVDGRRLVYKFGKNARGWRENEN
# Method in brief: as §1
# SPIB = SPIB (Homo sapiens, UniProt Q01892 1-262); details: protein: recombinant; tags: N-terminal GST; dsDNA, one strand shown
# SPIB, sequence (Q01892 whole entry): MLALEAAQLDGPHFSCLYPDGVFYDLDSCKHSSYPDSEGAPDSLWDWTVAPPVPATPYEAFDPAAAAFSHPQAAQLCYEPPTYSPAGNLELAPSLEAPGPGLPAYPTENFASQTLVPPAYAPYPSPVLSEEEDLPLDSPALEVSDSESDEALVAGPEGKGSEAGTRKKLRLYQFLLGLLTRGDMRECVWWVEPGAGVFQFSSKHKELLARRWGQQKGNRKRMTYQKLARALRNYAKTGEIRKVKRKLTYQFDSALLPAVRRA
# Method in brief: as §1
# SPIC = target: T4, SPIC (Homo sapiens, UniProt Q8N5J4 1-248); details: protein: recombinant; tags: N-terminal GST; dsDNA, one strand shown
# T4 sequence: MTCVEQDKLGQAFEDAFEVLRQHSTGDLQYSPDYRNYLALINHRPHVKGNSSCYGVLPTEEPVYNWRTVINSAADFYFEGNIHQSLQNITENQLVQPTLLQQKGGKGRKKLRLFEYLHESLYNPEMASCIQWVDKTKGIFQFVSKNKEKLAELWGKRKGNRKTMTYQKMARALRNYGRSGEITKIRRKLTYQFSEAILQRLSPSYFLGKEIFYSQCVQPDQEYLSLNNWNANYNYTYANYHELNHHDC
# Method in brief: as §1
# ELF4 = ELF4 (Homo sapiens, UniProt Q99607 1-663); details: protein: recombinant; tags: N-terminal GST; dsDNA, one strand shown
# ELF4, sequence (Q99607 whole entry): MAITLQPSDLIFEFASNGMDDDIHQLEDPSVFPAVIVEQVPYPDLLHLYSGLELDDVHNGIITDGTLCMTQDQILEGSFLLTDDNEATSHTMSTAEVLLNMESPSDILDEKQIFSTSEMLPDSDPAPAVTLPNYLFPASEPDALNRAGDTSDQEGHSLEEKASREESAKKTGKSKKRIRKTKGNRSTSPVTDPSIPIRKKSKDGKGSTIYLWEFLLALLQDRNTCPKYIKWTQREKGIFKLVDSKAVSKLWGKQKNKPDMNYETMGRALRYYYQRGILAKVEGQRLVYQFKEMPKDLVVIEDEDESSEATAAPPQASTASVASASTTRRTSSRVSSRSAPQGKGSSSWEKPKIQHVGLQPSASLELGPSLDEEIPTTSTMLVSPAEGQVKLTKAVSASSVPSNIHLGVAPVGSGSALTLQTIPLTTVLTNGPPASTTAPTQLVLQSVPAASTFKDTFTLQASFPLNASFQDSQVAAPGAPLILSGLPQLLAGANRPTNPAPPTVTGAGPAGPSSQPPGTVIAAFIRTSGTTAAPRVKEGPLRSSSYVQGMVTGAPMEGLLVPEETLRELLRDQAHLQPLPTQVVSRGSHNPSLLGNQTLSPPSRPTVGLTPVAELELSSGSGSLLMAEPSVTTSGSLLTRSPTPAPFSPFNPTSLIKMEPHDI
# Method in brief: as §1
# ELK4 = target: T5, ELK4 (Homo sapiens, UniProt P28324-2 1-405); details: protein: recombinant; tags: N-terminal GST; dsDNA, one strand shown
# T5 sequence: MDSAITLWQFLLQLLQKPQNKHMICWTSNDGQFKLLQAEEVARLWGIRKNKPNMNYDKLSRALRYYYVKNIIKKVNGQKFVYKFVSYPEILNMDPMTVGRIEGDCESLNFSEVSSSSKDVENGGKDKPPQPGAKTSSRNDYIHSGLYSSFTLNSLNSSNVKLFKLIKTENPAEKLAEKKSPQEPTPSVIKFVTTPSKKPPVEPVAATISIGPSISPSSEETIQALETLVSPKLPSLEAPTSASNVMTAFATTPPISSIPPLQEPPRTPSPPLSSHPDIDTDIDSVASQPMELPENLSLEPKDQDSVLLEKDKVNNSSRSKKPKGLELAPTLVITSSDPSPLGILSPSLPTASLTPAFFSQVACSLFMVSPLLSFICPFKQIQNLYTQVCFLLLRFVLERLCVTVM
# Method in brief: as §1
# ETV1 = ETV1 (Homo sapiens, UniProt P50549 1-477); details: protein: recombinant; tags: N-terminal GST; dsDNA, one strand shown
# ETV1, sequence (P50549 whole entry): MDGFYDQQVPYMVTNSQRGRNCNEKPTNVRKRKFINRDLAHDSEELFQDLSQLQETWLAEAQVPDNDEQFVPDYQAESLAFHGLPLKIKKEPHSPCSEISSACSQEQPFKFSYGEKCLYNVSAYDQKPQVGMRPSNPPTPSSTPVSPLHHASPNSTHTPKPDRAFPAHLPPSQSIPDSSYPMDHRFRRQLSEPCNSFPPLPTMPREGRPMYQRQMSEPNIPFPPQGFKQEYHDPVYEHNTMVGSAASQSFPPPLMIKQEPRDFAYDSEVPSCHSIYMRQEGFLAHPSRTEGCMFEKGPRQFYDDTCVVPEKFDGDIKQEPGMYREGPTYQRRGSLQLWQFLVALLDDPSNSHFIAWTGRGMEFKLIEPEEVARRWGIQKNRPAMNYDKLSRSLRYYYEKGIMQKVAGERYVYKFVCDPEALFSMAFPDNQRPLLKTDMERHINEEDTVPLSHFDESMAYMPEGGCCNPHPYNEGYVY
# Method in brief: as §1
# ERF = target: T6, ERF (Homo sapiens, UniProt P50548 1-548); details: protein: recombinant; tags: N-terminal GST; dsDNA, one strand shown
# T6 sequence: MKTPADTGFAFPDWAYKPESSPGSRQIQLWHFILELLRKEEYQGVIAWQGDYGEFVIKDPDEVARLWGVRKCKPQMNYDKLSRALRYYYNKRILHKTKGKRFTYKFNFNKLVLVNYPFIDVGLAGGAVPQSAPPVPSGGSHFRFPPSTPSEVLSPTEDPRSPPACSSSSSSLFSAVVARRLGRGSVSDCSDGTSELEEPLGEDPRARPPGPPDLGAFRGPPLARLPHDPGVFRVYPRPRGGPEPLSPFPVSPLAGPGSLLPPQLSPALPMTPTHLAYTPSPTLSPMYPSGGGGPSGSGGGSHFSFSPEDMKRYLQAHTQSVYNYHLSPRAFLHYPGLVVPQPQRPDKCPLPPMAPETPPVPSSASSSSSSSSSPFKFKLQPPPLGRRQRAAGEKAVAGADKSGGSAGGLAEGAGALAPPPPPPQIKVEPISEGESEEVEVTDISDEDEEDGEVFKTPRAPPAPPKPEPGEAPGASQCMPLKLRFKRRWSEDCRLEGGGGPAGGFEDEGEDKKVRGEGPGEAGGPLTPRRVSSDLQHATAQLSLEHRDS
# Method in brief: as §1
# ETV3L = target: T7, ETV3L (Homo sapiens, UniProt Q6ZN32 1-361); details: protein: recombinant; tags: N-terminal GST; dsDNA, one strand shown
# T7 sequence: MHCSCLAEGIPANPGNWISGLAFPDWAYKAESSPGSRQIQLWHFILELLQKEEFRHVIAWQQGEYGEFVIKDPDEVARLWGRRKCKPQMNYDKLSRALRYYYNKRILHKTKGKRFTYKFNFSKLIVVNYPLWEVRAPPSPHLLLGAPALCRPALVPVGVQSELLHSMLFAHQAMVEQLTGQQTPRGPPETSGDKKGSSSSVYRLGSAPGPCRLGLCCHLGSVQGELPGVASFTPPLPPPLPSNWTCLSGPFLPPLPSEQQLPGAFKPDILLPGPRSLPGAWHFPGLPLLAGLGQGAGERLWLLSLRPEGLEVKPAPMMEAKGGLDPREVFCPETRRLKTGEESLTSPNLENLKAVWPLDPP
# Method in brief: as §1
# ETS2 = target: T8, ETS2 (Homo sapiens, UniProt P15036 1-469); details: protein: recombinant; tags: N-terminal GST; dsDNA, one strand shown
# T8 sequence: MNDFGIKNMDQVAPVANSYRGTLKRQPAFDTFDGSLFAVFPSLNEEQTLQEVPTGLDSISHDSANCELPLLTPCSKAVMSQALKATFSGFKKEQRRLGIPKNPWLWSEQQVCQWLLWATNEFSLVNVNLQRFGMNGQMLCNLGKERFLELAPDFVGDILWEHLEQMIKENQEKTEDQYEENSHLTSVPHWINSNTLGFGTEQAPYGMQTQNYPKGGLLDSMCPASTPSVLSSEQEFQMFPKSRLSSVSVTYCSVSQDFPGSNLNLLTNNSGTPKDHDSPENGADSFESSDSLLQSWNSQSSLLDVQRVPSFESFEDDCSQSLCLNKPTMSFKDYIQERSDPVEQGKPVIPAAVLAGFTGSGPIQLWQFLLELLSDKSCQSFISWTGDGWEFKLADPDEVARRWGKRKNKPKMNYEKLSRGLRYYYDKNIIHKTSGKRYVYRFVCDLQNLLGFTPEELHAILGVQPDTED
# Method in brief: as §1
# ETV7 = target: T9, ETV7 (Homo sapiens, UniProt Q9Y603 1-341); details: protein: recombinant; tags: N-terminal GST; dsDNA, one strand shown
# T9 sequence: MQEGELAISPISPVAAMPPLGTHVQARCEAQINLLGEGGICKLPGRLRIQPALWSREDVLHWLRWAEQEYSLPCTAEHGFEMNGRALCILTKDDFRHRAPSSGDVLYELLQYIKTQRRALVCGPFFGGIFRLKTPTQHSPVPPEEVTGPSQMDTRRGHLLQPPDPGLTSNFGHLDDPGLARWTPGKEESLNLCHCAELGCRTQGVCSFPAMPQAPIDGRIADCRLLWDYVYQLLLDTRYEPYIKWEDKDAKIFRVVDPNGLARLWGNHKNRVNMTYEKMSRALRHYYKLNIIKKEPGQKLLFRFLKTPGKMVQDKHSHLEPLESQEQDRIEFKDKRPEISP
# Method in brief: as §1
# ETV3 = target: T10, ETV3 (Homo sapiens, UniProt P41162-2 1-143); details: protein: recombinant; tags: N-terminal GST; dsDNA, one strand shown
# T10 sequence: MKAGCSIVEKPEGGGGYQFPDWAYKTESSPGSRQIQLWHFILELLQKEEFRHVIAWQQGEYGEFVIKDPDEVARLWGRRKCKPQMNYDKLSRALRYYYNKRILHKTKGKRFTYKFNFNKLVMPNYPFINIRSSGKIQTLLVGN
# Method in brief: as §1
# HSF1 = HSF1 (Homo sapiens, UniProt Q00613 1-529); details: protein: recombinant; tags: N-terminal GST; chain copies: 3; dsDNA, one strand shown
# HSF1, sequence (Q00613 whole entry): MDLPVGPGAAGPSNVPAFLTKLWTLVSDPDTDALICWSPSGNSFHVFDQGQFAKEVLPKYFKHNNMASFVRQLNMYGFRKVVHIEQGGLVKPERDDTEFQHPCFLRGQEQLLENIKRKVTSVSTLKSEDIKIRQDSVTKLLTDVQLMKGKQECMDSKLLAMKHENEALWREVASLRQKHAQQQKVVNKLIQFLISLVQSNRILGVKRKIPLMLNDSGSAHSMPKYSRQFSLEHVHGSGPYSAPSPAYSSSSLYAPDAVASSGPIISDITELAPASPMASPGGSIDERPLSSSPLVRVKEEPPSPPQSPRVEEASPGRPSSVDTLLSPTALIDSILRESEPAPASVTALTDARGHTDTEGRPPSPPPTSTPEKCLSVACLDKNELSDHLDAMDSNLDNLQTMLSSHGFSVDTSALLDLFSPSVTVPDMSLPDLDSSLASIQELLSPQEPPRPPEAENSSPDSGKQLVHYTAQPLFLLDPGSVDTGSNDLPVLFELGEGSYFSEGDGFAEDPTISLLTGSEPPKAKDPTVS
# Method in brief: as §1
Sequence,binding signal (FLI1),binding signal (ELK1),binding signal (ELF1),binding signal (EHF),binding signal (SPIB),binding signal (SPIC),binding signal (ELF4),binding signal (ELK4),binding signal (ETV1),binding signal (ERF),binding signal (ETV3L),binding signal (ETS2),binding signal (ETV7),binding signal (ETV3),binding signal (HSF1)
GATGGG,"1.03 fold enrichment (6-mer frequency, TF over GST control)","1.02 fold enrichment (6-mer frequency, TF over GST control)","1 fold enrichment (6-mer frequency, TF over GST control)","1.02 fold enrichment (6-mer frequency, TF over GST control)","1.12 fold enrichment (6-mer frequency, TF over GST control)","1.08 fold enrichment (6-mer frequency, TF over GST control)","1.01 fold enrichment (6-mer frequency, TF over GST control)","1.01 fold enrichment (6-mer frequency, TF over GST control)","1.04 fold enrichment (6-mer frequency, TF over GST control)","1 fold enrichment (6-mer frequency, TF over GST control)","1.02 fold enrichment (6-mer frequency, TF over GST control)","1 fold enrichment (6-mer frequency, TF over GST control)","1.03 fold enrichment (6-mer frequency, TF over GST control)","1.04 fold enrichment (6-mer frequency, TF over GST control)",
TCGCGT,"1.01 fold enrichment (6-mer frequency, TF over GST control)",,"1 fold enrichment (6-mer frequency, TF over GST control)","1.02 fold enrichment (6-mer frequency, TF over GST control)","1.01 fold enrichment (6-mer frequency, TF over GST control)",,,"1.06 fold enrichment (6-mer frequency, TF over GST control)",,,,,,,"1.04 fold enrichment (6-mer frequency, TF over GST control)"
